# How the values were obtained:
# Test in all cases: DAPPL (digital affinity profiling via proximity ligation, sequencing); 10 mM Tris-HCl pH 7.5, 50 mM NaCl, 1 mM DTT, 4% glycerol, room temperature, 30 min; GST-TFs on glutathione beads, 16-mer random dsDNA library, 0.1% formaldehyde crosslink after washing; high values mean tight binding
# FLI1 = target: T1, FLI1 (Homo sapiens, UniProt Q01543 1-452); details: protein: recombinant; tags: N-terminal GST; dsDNA, one strand shown
# T1 sequence: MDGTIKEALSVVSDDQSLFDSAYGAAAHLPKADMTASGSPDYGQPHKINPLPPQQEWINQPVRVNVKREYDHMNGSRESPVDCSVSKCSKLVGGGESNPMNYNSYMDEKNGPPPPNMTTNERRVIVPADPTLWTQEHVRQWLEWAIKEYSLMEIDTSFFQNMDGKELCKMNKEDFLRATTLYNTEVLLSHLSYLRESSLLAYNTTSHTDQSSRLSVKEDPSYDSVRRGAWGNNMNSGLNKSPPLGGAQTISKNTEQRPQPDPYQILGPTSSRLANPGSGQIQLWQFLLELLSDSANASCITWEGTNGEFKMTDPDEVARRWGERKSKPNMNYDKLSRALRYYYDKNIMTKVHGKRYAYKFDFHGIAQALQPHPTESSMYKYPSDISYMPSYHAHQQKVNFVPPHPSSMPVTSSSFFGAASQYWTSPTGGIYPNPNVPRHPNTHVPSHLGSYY
# Outline: (§1)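 Binding signal is defined as a hexamer's read frequency for one factor over its frequency for the tag-only sample. To obtain reads, GST-fused human transcription factors were expressed in yeast, captured on glutathione beads, barcoded with DNA and pooled with that sample. Pools met 200 nmole of a 16-mer random double-stranded DNA library in Tris/NaCl/DTT/glycerol buffer for 30 min at room temperature before washing, 0.1% formaldehyde crosslinking, proximity ligation (BsaI/T4 ligase, 1 h, 37 °C), PCR and Illumina NextSeq500 sequencing.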
# ELK1 = target: T2, ELK1 (Homo sapiens, UniProt P19419 1-428); details: protein: recombinant; tags: N-terminal GST; dsDNA, one strand shown
# T2 sequence: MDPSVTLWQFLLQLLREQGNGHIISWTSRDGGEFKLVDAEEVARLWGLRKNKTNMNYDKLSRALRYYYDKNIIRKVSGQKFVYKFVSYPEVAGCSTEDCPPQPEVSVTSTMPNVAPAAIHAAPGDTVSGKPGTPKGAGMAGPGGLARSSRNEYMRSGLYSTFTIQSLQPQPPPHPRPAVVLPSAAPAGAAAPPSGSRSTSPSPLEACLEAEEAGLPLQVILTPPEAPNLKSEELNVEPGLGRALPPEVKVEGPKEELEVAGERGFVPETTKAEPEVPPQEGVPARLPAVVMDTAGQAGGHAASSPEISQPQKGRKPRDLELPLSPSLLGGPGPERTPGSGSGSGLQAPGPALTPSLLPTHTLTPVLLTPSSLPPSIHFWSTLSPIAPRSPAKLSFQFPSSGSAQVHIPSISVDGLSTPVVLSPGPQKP
# Outline: as §1
# GABPA = target: T3, GABPA (Homo sapiens, UniProt Q06546 1-454); details: protein: recombinant; tags: N-terminal GST; dsDNA, one strand shown
# T3 sequence: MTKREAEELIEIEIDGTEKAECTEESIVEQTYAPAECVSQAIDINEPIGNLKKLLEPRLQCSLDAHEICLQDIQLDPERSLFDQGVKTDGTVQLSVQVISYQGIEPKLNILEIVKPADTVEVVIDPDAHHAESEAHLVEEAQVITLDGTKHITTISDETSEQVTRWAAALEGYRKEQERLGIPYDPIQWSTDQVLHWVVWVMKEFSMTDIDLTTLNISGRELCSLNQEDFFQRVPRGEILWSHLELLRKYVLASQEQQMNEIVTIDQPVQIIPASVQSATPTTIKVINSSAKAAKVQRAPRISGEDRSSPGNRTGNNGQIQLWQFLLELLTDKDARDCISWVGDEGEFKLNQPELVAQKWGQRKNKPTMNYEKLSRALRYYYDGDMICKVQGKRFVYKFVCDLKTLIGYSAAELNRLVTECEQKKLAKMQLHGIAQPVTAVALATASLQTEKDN
# Outline: as §1
# ERG = target: T4, ERG (Homo sapiens, UniProt P11308 1-479); details: protein: recombinant; tags: N-terminal GST; dsDNA, one strand shown
# T4 sequence: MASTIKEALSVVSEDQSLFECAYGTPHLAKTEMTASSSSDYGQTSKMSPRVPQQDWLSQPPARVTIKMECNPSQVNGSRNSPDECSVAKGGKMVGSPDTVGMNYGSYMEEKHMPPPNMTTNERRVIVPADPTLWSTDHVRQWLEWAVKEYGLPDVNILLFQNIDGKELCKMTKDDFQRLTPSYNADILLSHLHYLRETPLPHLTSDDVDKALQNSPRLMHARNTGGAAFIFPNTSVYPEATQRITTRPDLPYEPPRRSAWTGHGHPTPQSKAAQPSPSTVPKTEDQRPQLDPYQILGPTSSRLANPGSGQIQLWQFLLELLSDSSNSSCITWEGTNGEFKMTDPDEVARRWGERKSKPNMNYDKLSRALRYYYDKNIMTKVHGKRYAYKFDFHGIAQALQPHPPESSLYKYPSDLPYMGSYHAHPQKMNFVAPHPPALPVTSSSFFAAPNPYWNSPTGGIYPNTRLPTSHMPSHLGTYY
# Outline: as §1
# ELF1 = ELF1 (Homo sapiens, UniProt P32519 1-619); details: protein: recombinant; tags: N-terminal GST; dsDNA, one strand shown
# Chain of ELF1 (P32519 whole entry): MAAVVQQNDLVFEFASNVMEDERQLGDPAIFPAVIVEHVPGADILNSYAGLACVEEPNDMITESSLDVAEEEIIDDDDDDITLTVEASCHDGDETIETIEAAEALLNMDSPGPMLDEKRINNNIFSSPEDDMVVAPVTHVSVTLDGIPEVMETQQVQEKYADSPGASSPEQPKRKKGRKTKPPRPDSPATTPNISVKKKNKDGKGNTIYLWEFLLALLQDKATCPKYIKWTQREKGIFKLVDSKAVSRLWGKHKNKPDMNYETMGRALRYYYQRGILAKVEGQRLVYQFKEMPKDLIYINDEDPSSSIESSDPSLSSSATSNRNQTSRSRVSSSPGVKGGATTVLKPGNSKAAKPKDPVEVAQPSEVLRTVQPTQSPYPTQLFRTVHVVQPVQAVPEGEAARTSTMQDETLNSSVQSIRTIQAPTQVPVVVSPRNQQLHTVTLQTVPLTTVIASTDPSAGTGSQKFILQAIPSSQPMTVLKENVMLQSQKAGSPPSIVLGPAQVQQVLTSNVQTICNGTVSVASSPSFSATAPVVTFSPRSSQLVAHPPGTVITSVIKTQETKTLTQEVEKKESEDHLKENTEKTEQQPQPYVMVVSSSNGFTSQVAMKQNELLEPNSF
# Outline: as §1
# EHF = target: T5, EHF (Homo sapiens, UniProt Q9NZC4 1-300); details: protein: recombinant; tags: N-terminal GST; dsDNA, one strand shown
# T5 sequence: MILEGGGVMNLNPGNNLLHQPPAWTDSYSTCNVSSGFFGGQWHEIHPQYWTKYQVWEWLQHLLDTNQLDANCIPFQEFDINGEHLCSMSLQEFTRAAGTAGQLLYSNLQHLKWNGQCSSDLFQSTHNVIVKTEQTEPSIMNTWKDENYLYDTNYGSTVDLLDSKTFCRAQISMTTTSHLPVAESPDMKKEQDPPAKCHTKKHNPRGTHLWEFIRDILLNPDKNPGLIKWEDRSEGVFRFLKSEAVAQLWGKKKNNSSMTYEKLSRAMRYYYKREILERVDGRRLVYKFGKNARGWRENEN
# Outline: as §1
# SPI1 = SPI1 (Homo sapiens, UniProt P17947 1-270); details: protein: recombinant; tags: N-terminal GST; dsDNA, one strand shown
# Outline: as §1
# SPIB = SPIB (Homo sapiens, UniProt Q01892 1-262); details: protein: recombinant; tags: N-terminal GST; dsDNA, one strand shown
# Chain of SPIB (Q01892 whole entry): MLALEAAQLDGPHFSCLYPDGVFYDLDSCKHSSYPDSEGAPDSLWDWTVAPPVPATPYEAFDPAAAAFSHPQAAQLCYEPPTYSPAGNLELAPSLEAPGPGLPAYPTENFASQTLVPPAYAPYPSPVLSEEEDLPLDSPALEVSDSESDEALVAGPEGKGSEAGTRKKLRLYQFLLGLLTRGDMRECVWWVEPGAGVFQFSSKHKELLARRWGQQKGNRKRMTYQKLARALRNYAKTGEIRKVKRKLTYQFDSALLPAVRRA
# Outline: as §1
# ELK3 = target: T6, ELK3 (Homo sapiens, UniProt P41970 1-407); details: protein: recombinant; tags: N-terminal GST; dsDNA, one strand shown
# T6 sequence: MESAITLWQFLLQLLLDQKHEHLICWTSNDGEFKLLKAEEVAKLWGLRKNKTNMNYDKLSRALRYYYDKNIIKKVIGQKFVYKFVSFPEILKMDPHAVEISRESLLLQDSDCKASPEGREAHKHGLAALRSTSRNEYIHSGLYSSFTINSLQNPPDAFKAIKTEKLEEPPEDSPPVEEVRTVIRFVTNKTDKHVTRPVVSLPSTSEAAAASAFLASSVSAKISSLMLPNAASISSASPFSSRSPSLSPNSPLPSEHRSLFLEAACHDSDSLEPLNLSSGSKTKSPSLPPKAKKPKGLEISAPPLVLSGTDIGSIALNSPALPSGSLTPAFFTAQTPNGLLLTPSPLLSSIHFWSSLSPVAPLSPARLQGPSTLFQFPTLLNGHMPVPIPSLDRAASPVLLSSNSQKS
# Outline: as §1
# FEV = target: T7, FEV (Homo sapiens, UniProt Q99581 1-238); details: protein: recombinant; tags: N-terminal GST; dsDNA, one strand shown
# T7 sequence: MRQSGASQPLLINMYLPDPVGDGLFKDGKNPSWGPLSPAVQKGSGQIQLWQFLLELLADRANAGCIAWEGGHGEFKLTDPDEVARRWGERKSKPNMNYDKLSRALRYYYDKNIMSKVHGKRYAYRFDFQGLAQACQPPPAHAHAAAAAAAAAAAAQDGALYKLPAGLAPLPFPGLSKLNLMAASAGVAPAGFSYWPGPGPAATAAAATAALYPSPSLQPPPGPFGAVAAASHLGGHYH
# Outline: as §1
# ETV5 = ETV5 (Homo sapiens, UniProt P41161 1-510); details: protein: recombinant; tags: N-terminal GST; dsDNA, one strand shown
# Chain of ETV5 (P41161 whole entry): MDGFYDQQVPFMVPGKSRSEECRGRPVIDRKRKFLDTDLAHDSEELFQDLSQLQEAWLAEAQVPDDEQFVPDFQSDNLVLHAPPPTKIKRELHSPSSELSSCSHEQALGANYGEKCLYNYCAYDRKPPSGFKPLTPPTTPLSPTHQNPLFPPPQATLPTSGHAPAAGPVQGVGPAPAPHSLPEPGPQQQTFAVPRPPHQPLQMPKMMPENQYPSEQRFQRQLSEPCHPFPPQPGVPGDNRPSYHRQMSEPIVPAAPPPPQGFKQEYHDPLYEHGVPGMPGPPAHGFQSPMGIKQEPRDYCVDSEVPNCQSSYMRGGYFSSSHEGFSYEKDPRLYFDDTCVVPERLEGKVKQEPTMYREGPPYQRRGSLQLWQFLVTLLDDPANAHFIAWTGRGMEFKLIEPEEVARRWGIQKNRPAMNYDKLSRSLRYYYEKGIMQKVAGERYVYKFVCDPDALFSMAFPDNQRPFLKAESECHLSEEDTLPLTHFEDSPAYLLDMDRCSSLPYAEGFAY
# Outline: as §1
# HSF1 = HSF1 (Homo sapiens, UniProt Q00613 1-529); details: protein: recombinant; tags: N-terminal GST; chain copies: 3; dsDNA, one strand shown
# Chain of HSF1 (Q00613 whole entry): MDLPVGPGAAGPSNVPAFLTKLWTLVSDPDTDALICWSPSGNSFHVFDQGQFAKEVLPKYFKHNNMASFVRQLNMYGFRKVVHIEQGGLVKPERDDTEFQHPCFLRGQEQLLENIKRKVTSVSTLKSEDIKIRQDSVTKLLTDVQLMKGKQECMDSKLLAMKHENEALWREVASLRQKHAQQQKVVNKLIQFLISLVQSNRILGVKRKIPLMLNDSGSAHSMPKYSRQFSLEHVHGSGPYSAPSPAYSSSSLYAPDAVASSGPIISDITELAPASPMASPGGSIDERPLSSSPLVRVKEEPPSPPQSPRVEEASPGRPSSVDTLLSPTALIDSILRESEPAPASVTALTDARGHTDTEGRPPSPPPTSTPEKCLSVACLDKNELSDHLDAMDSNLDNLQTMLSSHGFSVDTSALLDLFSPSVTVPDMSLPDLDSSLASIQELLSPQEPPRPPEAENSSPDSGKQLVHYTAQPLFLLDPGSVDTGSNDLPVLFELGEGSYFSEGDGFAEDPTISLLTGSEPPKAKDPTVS
# Outline: as §1
# SPIC = target: T8, SPIC (Homo sapiens, UniProt Q8N5J4 1-248); details: protein: recombinant; tags: N-terminal GST; dsDNA, one strand shown
# T8 sequence: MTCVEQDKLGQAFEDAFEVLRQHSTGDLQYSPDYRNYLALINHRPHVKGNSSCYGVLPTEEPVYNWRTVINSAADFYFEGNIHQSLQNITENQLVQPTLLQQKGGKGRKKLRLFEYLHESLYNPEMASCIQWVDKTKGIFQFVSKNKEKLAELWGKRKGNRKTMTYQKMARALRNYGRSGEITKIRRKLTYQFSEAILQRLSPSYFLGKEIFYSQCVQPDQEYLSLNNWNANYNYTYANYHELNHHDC
# Outline: as §1
# ELF4 = ELF4 (Homo sapiens, UniProt Q99607 1-663); details: protein: recombinant; tags: N-terminal GST; dsDNA, one strand shown
# Chain of ELF4 (Q99607 whole entry): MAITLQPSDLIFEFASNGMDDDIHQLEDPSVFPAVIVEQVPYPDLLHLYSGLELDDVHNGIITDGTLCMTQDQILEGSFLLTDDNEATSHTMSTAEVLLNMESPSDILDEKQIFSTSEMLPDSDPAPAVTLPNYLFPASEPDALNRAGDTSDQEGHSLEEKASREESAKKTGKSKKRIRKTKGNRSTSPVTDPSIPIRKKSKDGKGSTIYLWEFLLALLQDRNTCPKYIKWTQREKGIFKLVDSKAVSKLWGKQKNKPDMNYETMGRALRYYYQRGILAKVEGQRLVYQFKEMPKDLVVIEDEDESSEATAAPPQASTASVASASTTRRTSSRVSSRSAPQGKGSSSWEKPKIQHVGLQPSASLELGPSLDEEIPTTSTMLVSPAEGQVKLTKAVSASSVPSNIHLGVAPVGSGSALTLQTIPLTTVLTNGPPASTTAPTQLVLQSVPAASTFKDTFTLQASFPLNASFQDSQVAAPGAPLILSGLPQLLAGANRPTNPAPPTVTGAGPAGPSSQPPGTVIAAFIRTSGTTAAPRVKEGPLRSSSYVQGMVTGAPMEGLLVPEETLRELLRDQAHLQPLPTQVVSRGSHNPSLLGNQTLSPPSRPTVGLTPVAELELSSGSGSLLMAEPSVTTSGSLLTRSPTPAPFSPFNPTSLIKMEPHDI
# Outline: as §1
# ELK4 = target: T9, ELK4 (Homo sapiens, UniProt P28324-2 1-405); details: protein: recombinant; tags: N-terminal GST; dsDNA, one strand shown
# T9 sequence: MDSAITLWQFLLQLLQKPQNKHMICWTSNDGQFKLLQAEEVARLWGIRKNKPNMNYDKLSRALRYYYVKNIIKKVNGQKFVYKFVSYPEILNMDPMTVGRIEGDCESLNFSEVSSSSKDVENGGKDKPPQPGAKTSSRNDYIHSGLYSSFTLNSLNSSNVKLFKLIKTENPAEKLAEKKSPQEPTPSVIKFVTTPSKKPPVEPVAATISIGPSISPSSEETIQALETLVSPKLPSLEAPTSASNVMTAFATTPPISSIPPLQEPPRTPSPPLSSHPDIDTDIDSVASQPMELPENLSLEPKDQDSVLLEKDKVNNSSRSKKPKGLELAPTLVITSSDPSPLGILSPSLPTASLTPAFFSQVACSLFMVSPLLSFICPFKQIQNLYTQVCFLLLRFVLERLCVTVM
# Outline: as §1
# ETV2 = target: T10, ETV2 (Homo sapiens, UniProt O00321 1-342); details: protein: recombinant; tags: N-terminal GST; dsDNA, one strand shown
# T10 sequence: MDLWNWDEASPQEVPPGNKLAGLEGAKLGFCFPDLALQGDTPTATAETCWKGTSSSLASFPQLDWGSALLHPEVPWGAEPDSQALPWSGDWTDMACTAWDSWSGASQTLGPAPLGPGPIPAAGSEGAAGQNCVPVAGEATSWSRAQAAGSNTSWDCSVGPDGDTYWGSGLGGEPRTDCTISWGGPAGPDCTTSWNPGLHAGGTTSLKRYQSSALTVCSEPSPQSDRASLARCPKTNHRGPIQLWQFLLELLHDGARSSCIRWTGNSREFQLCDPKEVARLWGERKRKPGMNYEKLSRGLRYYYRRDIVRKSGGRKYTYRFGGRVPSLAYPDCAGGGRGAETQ
# Outline: as §1
# ELF3 = target: T11, ELF3 (Homo sapiens, UniProt P78545 1-371); details: protein: recombinant; tags: N-terminal GST; dsDNA, one strand shown
# T11 sequence: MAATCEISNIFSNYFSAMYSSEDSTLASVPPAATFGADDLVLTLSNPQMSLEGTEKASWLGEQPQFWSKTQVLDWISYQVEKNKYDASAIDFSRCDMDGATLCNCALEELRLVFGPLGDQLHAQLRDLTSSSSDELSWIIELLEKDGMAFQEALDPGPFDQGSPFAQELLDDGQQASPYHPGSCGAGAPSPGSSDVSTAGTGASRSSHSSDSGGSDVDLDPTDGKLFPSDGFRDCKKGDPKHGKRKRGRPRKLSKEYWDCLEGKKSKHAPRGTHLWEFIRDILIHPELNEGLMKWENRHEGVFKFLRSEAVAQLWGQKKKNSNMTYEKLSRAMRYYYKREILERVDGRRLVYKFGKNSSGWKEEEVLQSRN
# Outline: as §1
# CRX = CRX (Homo sapiens, UniProt O43186 1-299); details: protein: recombinant; tags: N-terminal GST; dsDNA, one strand shown
# Chain of CRX (O43186 whole entry): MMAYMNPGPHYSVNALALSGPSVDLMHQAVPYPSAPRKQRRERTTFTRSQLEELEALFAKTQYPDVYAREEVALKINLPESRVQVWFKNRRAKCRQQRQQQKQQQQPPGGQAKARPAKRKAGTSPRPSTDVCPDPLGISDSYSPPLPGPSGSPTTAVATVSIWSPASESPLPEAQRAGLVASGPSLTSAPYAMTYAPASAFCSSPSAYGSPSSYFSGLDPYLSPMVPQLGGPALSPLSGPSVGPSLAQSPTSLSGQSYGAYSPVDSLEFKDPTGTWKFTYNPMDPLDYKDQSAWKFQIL
# Outline: as §1
# ETV1 = ETV1 (Homo sapiens, UniProt P50549 1-477); details: protein: recombinant; tags: N-terminal GST; dsDNA, one strand shown
# Chain of ETV1 (P50549 whole entry): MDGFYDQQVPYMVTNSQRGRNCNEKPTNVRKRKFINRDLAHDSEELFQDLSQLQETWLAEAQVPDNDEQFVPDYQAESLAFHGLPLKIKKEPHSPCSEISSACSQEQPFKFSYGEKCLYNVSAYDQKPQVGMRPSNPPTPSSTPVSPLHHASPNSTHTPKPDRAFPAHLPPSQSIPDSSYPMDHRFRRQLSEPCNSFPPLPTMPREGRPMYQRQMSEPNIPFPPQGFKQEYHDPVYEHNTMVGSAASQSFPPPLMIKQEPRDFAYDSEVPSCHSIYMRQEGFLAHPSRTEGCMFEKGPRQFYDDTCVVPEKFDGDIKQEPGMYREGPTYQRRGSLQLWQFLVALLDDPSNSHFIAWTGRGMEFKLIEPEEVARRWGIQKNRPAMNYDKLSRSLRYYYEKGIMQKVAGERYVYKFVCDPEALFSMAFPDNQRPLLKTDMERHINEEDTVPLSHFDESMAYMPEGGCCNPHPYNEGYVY
# Outline: as §1
sequence,measurement,setting,value
GTCTCG,binding signal,FLI1,"1.36 fold enrichment (6-mer frequency, TF over GST control)"
same,binding signal,ELK1,"1.37 fold enrichment (6-mer frequency, TF over GST control)"
same,binding signal,GABPA,"1.3 fold enrichment (6-mer frequency, TF over GST control)"
same,binding signal,ERG,"1.26 fold enrichment (6-mer frequency, TF over GST control)"
same,binding signal,ELF1,"1.32 fold enrichment (6-mer frequency, TF over GST control)"
same,binding signal,EHF,"1.28 fold enrichment (6-mer frequency, TF over GST control)"
same,binding signal,SPI1,"1.33 fold enrichment (6-mer frequency, TF over GST control)"
same,binding signal,SPIB,"1.43 fold enrichment (6-mer frequency, TF over GST control)"
same,binding signal,ELK3,"1.37 fold enrichment (6-mer frequency, TF over GST control)"
same,binding signal,FEV,"1.3 fold enrichment (6-mer frequency, TF over GST control)"
same,binding signal,ETV5,"1.25 fold enrichment (6-mer frequency, TF over GST control)"
same,binding signal,HSF1,"1.55 fold enrichment (6-mer frequency, TF over GST control)"
same,binding signal,SPIC,"1.21 fold enrichment (6-mer frequency, TF over GST control)"
same,binding signal,ELF4,"1.43 fold enrichment (6-mer frequency, TF over GST control)"
same,binding signal,ELK4,"1.3 fold enrichment (6-mer frequency, TF over GST control)"
same,binding signal,ETV2,"1.03 fold enrichment (6-mer frequency, TF over GST control)"
same,binding signal,ELF3,"1.35 fold enrichment (6-mer frequency, TF over GST control)"
same,binding signal,CRX,"1.06 fold enrichment (6-mer frequency, TF over GST control)"
same,binding signal,ETV1,"1.35 fold enrichment (6-mer frequency, TF over GST control)"

# Source: article PMC7862700, “An all-to-all approach to the identification of sequence-specific readers for epigenetic DNA modifications on cytosine”
